Only some compounds are listed: those with a hit (about 4.1% of all), similar ones and a draw of the others.
hgDAF-12 ag: H. glycines DAF-12 receptor agonists, primary screen, cell-based, luminescence, HEK293, GAL4 fusion, UAS-luciferase. AID 687014, 2013. HEK293 GAL4-hgDAF12 UAS-luciferase reporter, agonist luminescence; normalized to butyrate control. 370,000 tested, 1.8% active. Nuclear hormone receptor DAF-12 (Heterodera glycines), GAL4 fusion. activation, % at 6.8 µM;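 active = activation above a cutoff set at the mean of all screened compounds plus 3 SD, cut at about 10% in these data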;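 also: 0% = DMSO wells and 100% = sodium butyrate wells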
DAX1 inh-1: DAX1 (NR0B1) inhibitors on StAR promoter, primary screen, cell-based, luminescence, SF-1 (NR5A1), full-length DAX-1 | 370,000 tested, 1.1% active | inhibition, % at 6.8 µM | HEK293T StAR-luciferase reporter, SF-1/DAX-1 repression relief;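 active = inhibition above the mean over all tested compounds plus 3 SD, cut at about 3.6% in these data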;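 also: 0% = DAX-1 cells with DMSO and 100% = cells lacking DAX-1 with DMSO; higher inhibition means more luminescence from relief of DAX-1 repression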
DAX1 inh-2: DAX1 (NR0B1) inhibitors, primary screen, cell-based, HEK293, Gal4-DAX1, luciferase luminescence | Nuclear receptor subfamily 0 group B member 1 (Homo sapiens), P51843 | HEK293 Gal4-DAX1 luciferase reporter | inhibition, % at 6.75 µM | 340,000 tested, 0.99% active | AID 504766, 2011;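 active = inhibition above the mean over all tested compounds plus 3 SD, cut at about 4.2% in these data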;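 also: 0% = DAX1-transfected cells with DMSO and 100% = empty-vector control cells with DMSO; inhibition shows as a rise in luminescence from relieved DAX1 repression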
Target sequence (P51843 207-470 limits assumed): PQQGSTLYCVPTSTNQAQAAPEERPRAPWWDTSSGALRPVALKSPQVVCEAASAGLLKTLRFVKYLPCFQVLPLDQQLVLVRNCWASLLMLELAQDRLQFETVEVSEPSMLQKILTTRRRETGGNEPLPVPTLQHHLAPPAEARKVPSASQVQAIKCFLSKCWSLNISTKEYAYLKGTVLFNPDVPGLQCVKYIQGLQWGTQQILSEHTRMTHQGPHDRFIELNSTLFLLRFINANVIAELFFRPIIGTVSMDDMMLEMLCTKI
ssDAF12 agonist: S. stercoralis DAF-12 nuclear receptor activators, primary screen, cell-based, luminescence, HEK293, GRIP1 co-expression, lit1-tk-luc; Nuclear hormone receptor DAF-12 (Strongyloides stercoralis); HEK293 ssDAF-12/GRIP1 lit1-tk-luc reporter; % of 3 µM dafachronic acid response; activation, % at 6.8 µM; 370,000 tested, 1% active;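 active = activation above the mean over all tested compounds plus 3 SD, cut at about 0.9% in these data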;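 also: 0% = DMSO-only wells and 100% = 3 µM delta7-dafachronic acid wells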
hcDAF-12 act: H. contortus DAF-12 nuclear receptor activators, primary screen, cell-based, luminescence, HEK293, lit1-tk-luc reporter; HEK293 hcDAF-12 lit1-tk-luc reporter; 0% DMSO, 100% Δ7-dafachronic acid; activation, % at 6.8 µM; 370,000 tested, 1.4% active; AID 652067, 2013;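 active = activation above the mean of all tested compounds plus 3 SD, cut at about 5.5% in these data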;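 also: 100% = response to 3 µM Δ7-dafachronic acid high control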
DAX1 conf: DAX1 (NR0B1) inhibitors relieving SF-1 repression, confirmation, cell-based, luminescence, HEK293T, full-length DAX-1, SF-1 activated StAR promoter. 2,400 tested, 87% active. inhibition, % at 6.8 µM. shares compounds with DAX1 inh-1. HEK293T StAR-promoter luciferase reporter, SF-1/DAX-1 repression;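 active = inhibition above the average of every tested compound plus 3 SD, cut at about 3.8% in these data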;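 also: 0% = DAX-1 cells with DMSO and 100% = no DAX-1 control cells with DMSO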
SF1 AF2mut Luc: StAR reporter signal changes without DAX1, counter-screen for DAX1 inhibitor project, cell-based, luminescence, AF-2 mutant SF-1, transactivation; inhibition, % at 6.8 µM; 2,400 tested, 78% active; HEK293 StAR-luciferase, SF-1 AF2 mutant; shares compounds with DAX1 inh-1;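 active = inhibition above the mean of all tested compounds plus 3 SD, cut at about 3% in these data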;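 also: 0% = DAX-1 transfected cells with DMSO and 100% = cells without DAX-1 with DMSO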
LXR ag: LXR agonists, Gal4 luciferase reporter, confirmation, counter-screen for hcDAF-12 agonist project, cell-based, luminescence, HEK293, H. contortus campaign | shares compounds with hcDAF-12 act | HEK293 Gal4-LXR tk-luc reporter, 24 h; normalized: DMSO 0%, positive control 100% | activation, % at 6.8 µM | 3,400 tested, under 10 active | AID 743027, 2013;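 active = mean percent activation of the reporter above a cutoff set as the average over tested compounds plus their standard deviation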
Target sequence (P55055 whole entry, looked up, the tested form may be a part): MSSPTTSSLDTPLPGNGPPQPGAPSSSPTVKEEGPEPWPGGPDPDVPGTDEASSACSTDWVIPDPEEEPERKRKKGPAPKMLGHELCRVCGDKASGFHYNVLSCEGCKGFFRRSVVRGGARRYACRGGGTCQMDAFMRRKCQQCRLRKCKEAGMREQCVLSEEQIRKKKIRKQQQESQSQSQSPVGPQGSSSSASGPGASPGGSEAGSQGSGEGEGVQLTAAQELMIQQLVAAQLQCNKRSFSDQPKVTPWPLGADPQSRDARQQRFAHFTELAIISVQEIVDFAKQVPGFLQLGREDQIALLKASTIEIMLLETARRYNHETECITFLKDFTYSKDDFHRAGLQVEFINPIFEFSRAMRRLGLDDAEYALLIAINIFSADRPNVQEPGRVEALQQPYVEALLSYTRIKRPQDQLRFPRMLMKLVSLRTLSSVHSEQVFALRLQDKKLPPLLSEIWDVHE
hcDAF12 ag: H. contortus DAF-12 receptor agonists, confirmation, cell-based, luminescence, HEK293, lit1-tk-luc, triplicate. shares compounds with hcDAF-12 act. HEK293 hcDAF-12 lit1-tk-luc reporter; % of Δ7-dafachronic acid response. activation, % at 6.8 µM. 3,400 tested, 61% active;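 active = mean activation across triplicate tests above the threshold derived from the earlier primary screen, cut at about 5.5% in these data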;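 also: 0% = DMSO only wells and 100% = 3 µM Δ7-dafachronic acid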
hgDAF12 conf: H. glycines DAF-12 receptor agonists, confirmation, cell-based, luminescence, HEK293, GAL4-LBD fusion | shares compounds with hgDAF-12 ag | 3,300 tested, 80% active | activation, % at 6.8 µM | HEK293 GAL4-hgDAF12 luciferase reporter, agonist mode; percent of butyrate response | AID 743050, 2013;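 active = mean activation over triplicate wells above the hit cutoff derived from the earlier primary screen, cut at about 11% in these data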;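 also: 0% = DMSO low control and 100% = 2 mM sodium butyrate high control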
LXR ag 2: LXR agonists, Gal4 luciferase reporter, confirmation, counter-screen for hgDAF-12 agonist project, cell-based, luminescence, HEK293, H. glycines campaign; shares compounds with hgDAF-12 ag; 24 h; activation, % at 6.8 µM; 3,300 tested, under 10 active; AID 743051, 2013;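 active = mean activation of the triplicate above a set limit carried over from the primary screen, none filed active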
* hit, by the source's call; . = no result shown.

SMILES	hgDAF-12 ag	DAX1 inh-1	DAX1 inh-2	ssDAF12 agonist	hcDAF-12 act	DAX1 conf	SF1 AF2mut Luc	hgDAF12 conf	LXR ag 2	others
O=C(O)c1[nH]c2ccccc2c1-c1ccccc1	0.5	0.3	1.2	-1.0	-0.8	.	.	.	.
CCCOC1CCCN(C(=O)CCc2nnc(-c3ccc4c(c3)OCO4)o2)C1 (stereo unspecified)	4.2	2.7	0.7	-0.2	2.1	.	.	.	.
O=C(NC1CCCC1)c1ccc2c(c1)S(=O)(=O)c1ccccc1C2=O	-2.7	-0.5	-1.1	-1.5	-2.1	.	.	.	.
CCCCCc1nnc(NC(=O)C2=COCCO2)s1	19.9*	11.2*	3.1	1.9*	9.0*	10.2*	5.0*	14.2*	0.6	LXR ag=0.6;hcDAF12 ag=8.0*
O=C(Nc1ccc2ccccc2c1)c1ccccc1Cl	13.6*	13.0*	2.3	2.3*	9.3*	16.9*	9.2*	22.1*	1.1	LXR ag=1.9;hcDAF12 ag=7.7*
Clc1ccc(OCc2cn3ccccc3n2)c2ncccc12	8.9	2.6	1.8	-0.5	1.1	.	.	.	.
COc1ccc(-c2nc(-c3ccc(Br)o3)no2)cc1	16.8*	7.3*	3.5	1.3*	3.7	14.0*	3.5*	16.4*	1.1
COc1ccccc1NC(=O)c1ccc(COc2ccc3c(c2)CCC3)cc1	0.9	-0.2	-0.4	-0.5	0.8	.	.	.	.
O=C(Nc1ccc2c(c1)CCC2)c1ccccc1	16.9*	5.6*	0.1	0.3	6.0*	15.0*	6.5*	19.2*	1.1
Cc1ccc2nc(-c3ccc(NC(=O)CSCC(=O)O)cc3)sc2c1	24.4*	4.8*	3.9	0.5	7.0*	15.1*	8.8*	17.8*	0.8	LXR ag=1.3;hcDAF12 ag=5.8*
O=C(NNC(=S)Nc1ccc(Br)cc1)c1ccccc1Br	6.5	-0.3	0.3	-0.5	1.7	.	.	.	.
COCc1ccc(C(=O)N2CCCC(N3CCN(c4ccc(F)cc4)CC3)C2)o1 (stereo unspecified)	-1.3	-1.5	-0.3	-1.5	-2.2	.	.	.	.
COc1ccc(Cc2nnc(Nc3ccc4c(c3)OCCO4)[nH]c2=O)cc1	1.6	-0.9	-0.5	-1.3	-1.2	.	.	.	.
Cc1ccc2nc(-c3ccc(NC(=O)CCN4C(=O)c5ccccc5C4=O)cc3)sc2c1	16.8*	5.9*	-0.3	0.9*	8.7*	15.4*	4.5*	21.4*	1.4	LXR ag=1.5;hcDAF12 ag=8.3*
NC(=O)C1CCN(c2nc(-c3ccc(OCc4ccccc4)cc3)cs2)CC1	3.9	.	.	-1.6	-3.1	.	.	.	.
Cc1cccc(-c2cc(N)n(-c3ccccc3)n2)c1	17.6*	7.8*	3.1	-0.4	2.7	11.2*	6.8*	20.8*	1.1
CC1CCc2c(sc(NC(=O)C3=COCCO3)c2C(N)=O)C1 (stereo unspecified)	15.1*	5.7*	4.1	1.4*	8.7*	12.1*	6.5*	19.4*	0.8	LXR ag=1.0;hcDAF12 ag=5.1
O=C(Nc1ncccc1O)c1ccc(S(=O)(=O)Nc2ccccc2)cc1	85.2*	84.7*	11.3*	0.3	13.3*	111.5*	57.7*	80.9*	0.5	LXR ag=0.5;hcDAF12 ag=8.0*
CC(C)C1CC(N(C)C)=CC(=S)N1 (stereo unspecified)	-7.6	-4.3	.	-2.3	-3.7	.	.	.	.
C/C(=N/NC(=O)c1cccs1)c1cccc(N)c1	16.2*	5.8*	6.0*	-0.5	7.0*	5.5*	2.4	9.9	0.2	LXR ag=0.6;hcDAF12 ag=4.4
Clc1ccc(-c2csc(NCC3CCCO3)n2)cc1 (stereo unspecified)	15.2*	5.1*	.	0.9*	4.8	7.8*	4.3*	13.3*	0.7
COc1ccc2oc(=O)c(C(=O)Nc3ccccc3O)cc2c1	19.1*	5.6*	-1.2	0.7	6.1*	11.1*	6.8*	16.4*	0.9
COc1ccc(C(C(=O)NCc2ccccc2)n2c(=O)c(-c3cc4ccccc4[nH]3)nc3ccccc32)cc1 (stereo unspecified)	4.4	2.0	.	0.1	3.5	.	.	.	.
CCc1ccc(N(CC(=O)NC2CCCCC2)C(=O)CCC(=O)Nc2ccccn2)cc1	-1.1	0.0	0.7	-1.6	-0.9	.	.	.	.
CCOC(=O)c1c(NC(=O)C(C)N2CCN(C(=O)c3ccco3)CC2)sc2c1CCCC2 (stereo unspecified)	-2.4	-1.5	-3.5	-1.9	-2.8	.	.	.	.
CC(/C=C/c1ccco1)=N\NC(=O)c1cccc(Cl)c1	5.6	1.2	0.7	-0.4	2.5	.	.	.	.
COc1ccccc1/C=C/C(=O)Nc1ccc2c(c1)CCC2	16.3*	5.2*	3.5	1.4*	6.7*	7.7*	7.5*	18.6*	0.9	LXR ag=1.4;hcDAF12 ag=6.6*
O=C(Nc1ccc2oc(-c3ccccc3F)nc2c1)c1ncn[nH]1	18.7*	5.0*	0.0	0.9	6.4*	9.3*	5.3*	18.6*	0.8
Cc1cc(-c2ccncc2)n2ncc(-c3ccccc3)c2n1	19.3*	13.1*	.	2.5*	10.8*	18.8*	9.5*	22.9*	0.8	LXR ag=1.7;hcDAF12 ag=10.9*
